Screens from PubChem BioAssay.
Chronic BCR inh – blocks chronic active B-cell receptor signaling; 340,000 tested, 0.05% active; ABC-DLBCL IkBa-CBG/CBR reporter, luminescence ratio, 4 h; Potency, µM (series often up to 46.1 µM), hits mostly inhibitors; active = well fitted inhibition curve with a large enough effect in the signal ratio, with a control signal flat, not every such curve was filed as active; inconclusive = small, poorly fitted or top-dose-only effect, or effect the other way, or a change in a side signal; the % refers to the signal ratio
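TMD8 human ABC-DLBCL cells with doxycycline-inducible IκBα–green luciferase fusion and unfused red luciferase, in 0.5% FBS medium; compounds up to 46 uM, 4 h at 37C. Green/red luminescence ratio, filter-overlap corrected, fitted to concentration-response curves.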
D3 antag – blocks the human D3 dopamine receptor; P35462; D3R cells, DiscoveRx beta-arrestin luminescence, antagonist mode; active compounds read low; max response, negative = inhibition, %; 360,000 tested, 2.5% active; AID 652054; in the data active = max response below about -50%; inconclusive = no clear call, values can overlap the other calls
Target sequence (P35462 whole entry, looked up): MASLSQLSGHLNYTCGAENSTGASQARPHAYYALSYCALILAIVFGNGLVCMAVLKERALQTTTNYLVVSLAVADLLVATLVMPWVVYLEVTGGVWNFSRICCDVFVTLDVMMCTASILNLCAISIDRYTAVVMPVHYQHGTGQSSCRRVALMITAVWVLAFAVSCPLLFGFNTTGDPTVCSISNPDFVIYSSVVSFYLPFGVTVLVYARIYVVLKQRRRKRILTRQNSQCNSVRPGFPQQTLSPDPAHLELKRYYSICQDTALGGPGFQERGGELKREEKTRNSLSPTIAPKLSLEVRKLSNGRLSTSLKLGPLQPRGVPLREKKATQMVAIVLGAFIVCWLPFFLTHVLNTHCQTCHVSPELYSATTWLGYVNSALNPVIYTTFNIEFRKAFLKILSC
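Cells expressing the human receptor were seeded at 1500 cells/well, incubated overnight at 37 degrees C in 5% CO2, then exposed to library compounds with dopamine controls for 90 minutes at 37 degrees C before luminescent detection.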
D1 antag – human D1 dopamine receptor antagonism. P21728. HEK293 TREx D1 cells, calcium flux, dopamine EC80; active compounds read low. activity change, negative = inhibition, % at 10 µM. 360,000 tested, 3.2% active; in the data active = activity change below about -30%
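Calcium flux readout: force-coupled, inducible Hek293 Trex D1 line, cells induced overnight at 30 C with tetracycline, dye-loaded 30–90 min at RT. Antagonism scored against EC80 dopamine challenge given 180 s after compound.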
D1 agonist – human D1 receptor agonism. 360,000 tested, 1% active. P21728. HEK293 T-REx D1 cells, calcium flux, agonist mode. activation, % at 2 µM; in the data active = activation above about 30%
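Inducible HEK293 T-REx D1 cells, force-coupled to calcium signalling, were plated at 4000 cells/well with tetracycline and held overnight at 30 C. After no-wash calcium dye loading, compound-evoked calcium rise over 180 s flagged agonists.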
D1 potentiator – enhances dopamine response at the human D1 receptor; P21728; potentiation, % at 10 µM; HEK293 TREx D1 cells, calcium flux, dopamine EC20 potentiation; 360,000 tested, 0.036% active; in the data active = potentiation above about 30%
DRD3 agonist – activates the human D3 dopamine receptor; max activation, %; D3R DiscoveRx beta-arrestin cells, luminescence, 90 min; P35462; 410,000 tested, 0.58% active; AID 652048; in the data active = max activation above about 30%
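Cells at 1500/well, incubated overnight, then treated with pinned compounds (dopamine as control) for 90 min at 37 degrees C. DiscoveRx reagent added for 30 - 60 minutes at room temperature; luminescence read.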
Numbers stand for hits; ! = a repeat was not active. Only some compounds are listed: those with a hit (about 6% of all), similar ones and a draw of the others.

What do the screens show for `Clc1cccc(CNc2ncnc3c2nc2n3CCCC2)c1`?
D1 antag: inactive; D1 agonist: inactive; D1 potentiator: inactive; DRD3 agonist: inactive

What do the screens show for `CN(CCOCCOc1ccc2ccccc2c1)Cc1ccccc1`?
Chronic BCR inh: inactive; D3 antag: -64; D1 antag: inactive; D1 agonist: inactive; D1 potentiator: inactive; DRD3 agonist: inactive

How did CCOCCc1nnc(NC(=O)Cc2c(F)cccc2Cl)s1 do in these assays?
Chronic BCR inh: inactive; D3 antag: inactive; D1 antag: inactive; D1 agonist: inactive; D1 potentiator: inactive; DRD3 agonist: 34.7

Results for CCOCCCN1C(=O)c2[nH]nc(-c3ccccc3O)c2C1c1ccc(CC)cc1 (stereo not given) ?
D1 antag: inactive; D1 agonist: inactive; D1 potentiator: inactive; DRD3 agonist: inactive

Results for C=C1CC[C@H](O)CC1=C/C=C1\CCC[C@]2(C)[C@@H]([C@H](C)CCCC(C)(C)O)CC[C@@H]12 ?
DRD3 agonist: inactive

Results for O=C(CSc1nc2ccsc2c(=O)n1-c1ccc(Br)cc1)NCc1ccccc1 ?
Chronic BCR inh: inactive; D1 antag: inactive; D1 agonist: inactive; D1 potentiator: inactive; DRD3 agonist: inactive

How did CCOC(=O)c1c(NC(=O)CSc2cn(CCNC(=O)c3ccccc3F)c3ccccc23)sc2c1CCCC2 do in these assays?
D1 antag: inactive; D1 agonist: inactive; D1 potentiator: inactive; DRD3 agonist: inactive

How did CCCCc1ccc(NC(=S)Nc2ccc(Nc3ccc(OC)cc3)cc2)cc1 do in these assays?
Chronic BCR inh: inactive; D3 antag: -80; D1 antag: inactive; D1 agonist: inactive; D1 potentiator: inactive; DRD3 agonist: inactive

What do the screens show for `O=C(C1=NN(c2ccccc2)C2C(=O)N(c3cccc(Cl)c3)C(=O)C12)c1ccccc1` (stereo not given)?
Chronic BCR inh: inactive; D3 antag: inactive; D1 antag: inactive; D1 agonist: 104; D1 potentiator: inactive; DRD3 agonist: inactive

Results for CC(=O)O[C@@H](C[C@@H](C)C1=C2C[C@H](O)C3[C@@]4(C)CCC(=O)C(C)(C)C4CC[C@]3(C)[C@@]2(C)CC1)[C@H]1OC1(C)C (stereo not given in full) ?
D3 antag: inactive; DRD3 agonist: 50.3

What do the screens show for `COC(=O)c1c(-c2ccc(OC)cc2)oc2ccc(-c3cc(OC)c(OC)c(OC)c3)cc12`?
D3 antag: inactive; DRD3 agonist: 35

What do the screens show for `Cc1ccccc1Cn1c(=O)n(CCC(=O)NCc2ccc3c(c2)OCO3)c(=O)c2ccccc21`?
Chronic BCR inh: inconclusive; D3 antag: inactive; D1 antag: inactive; D1 agonist: inactive; D1 potentiator: inactive; DRD3 agonist: inactive

Results for N/C(Cc1ccc(Cl)cc1)=N\OC(=O)c1ccccc1 ?
Chronic BCR inh: inconclusive; D3 antag: inactive; D1 antag: inactive; D1 agonist: inactive; D1 potentiator: inactive; DRD3 agonist: inactive

What do the screens show for `Cc1cc(C)c2[nH]c(=O)c(CN(Cc3nnnn3C3CCCC3)C3CCCCC3)cc2c1`?
Chronic BCR inh: inactive; D3 antag: inactive; D1 antag: inactive; D1 agonist: inactive; D1 potentiator: inactive; DRD3 agonist: inactive

What do the screens show for `Cc1cc(C)nc(SCc2ccc([N+](=O)[O-])cc2)n1`?
Chronic BCR inh: inconclusive; D3 antag: inactive; D1 antag: inactive; D1 agonist: inactive; D1 potentiator: inactive; DRD3 agonist: inactive

Results for COCCn1c(=S)[nH]c2cc(C(=O)NCc3ccccc3)ccc2c1=O ?
D3 antag: -66; DRD3 agonist: inactive

What do the screens show for `CCCCn1nnnc1C(c1cc2ccccc2o1)N1CCN(C(=O)OC(C)(C)C)CC1` (stereo not given)?
D3 antag: inactive; DRD3 agonist: inactive
